A short description of assay [1]: qHTS assay to identify aromatase inhibitors - cell viability counter screen (AID 743084;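 note: cells stimulated with testosterone during compound exposure; nearly all actives have a fitted effect of over 55% in size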; note: potency is the fitted concentration of half-maximal effect). (In general: In qHTS, concentration-response curves come from the screen itself.)
Assay [2] has as its target Aryl hydrocarbon receptor (Homo sapiens) (UniProt P35869). The assay can be described thus: qHTS assay to identify small molecule that activate the aryl hydrocarbon receptor (AhR) signaling pathway (AID 743085).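 For activation: HG2L7.5c1 human HepG2 liver cells with stably integrated DRE-driven firefly reporter; series mostly up to about 70 µM.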 Note: nearly all actives have a fitted effect of over 15% in size. Note: potency is the fitted concentration of half-maximal effect. The essentials: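 A multiplexed format paired cell viability (CellTiter-Fluor fluorescence) with AhR-dependent luciferase output (ONE-Glo luminescence) in the same wells of HepG2 DRE-luc cells after 24 h compound exposure at 37C.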

A short description of assay [3]: qHTS assay to identify small molecule that activate the aryl hydrocarbon receptor (AhR) signaling pathway - cell viability counter screen (AID 743086). Note: nearly all actives have a fitted effect of over 45% in size. Note: potency is the fitted concentration of half-maximal effect. The essentials: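 HepG2-AhR-luc (HG2L7.5c1) cells, 4000/well, treated 24 h at 37 C with compound; viability measured as CellTiter-Fluor fluorescence after 30 min in the same wells as the luciferase read.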
Assay [4] addresses Peroxisome proliferator-activated receptor gamma (Homo sapiens) (UniProt P37231). The assay can be described thus: qHTS assay to identify small molecule agonists of the peroxisome proliferator-activated receptor gamma (PPARg) signaling pathway (AID 743094; active = well fitted activation curve with a large enough effect in the signal ratio in the repeat runs, not every such curve was filed as active; the % refers to the signal ratio). The method, boiled down:
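Following 5 h plating at 37C, PPARg-bla HEK293H cells receive compound or DMSO for 17 h; fluorescence intensity is recorded after LiveBLAzer B/G loading for 1 h at room temperature.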

Assay [5] can be described thus: qHTS assay to identify small molecule antagonists of the peroxisome proliferator-activated receptor gamma (PPARg) signaling pathway - cell viability counter screen (AID 743194). Note: nearly all actives have a fitted effect of over 55% in size. Note: potency is the fitted concentration of half-maximal effect. The conditions noted are these: Potency: co-treated with 50 nM rosiglitazone unless noted. The essentials: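 Cytotoxicity counter screen in PPARg-bla HEK293H cells, same wells as reporter assay. Compounds plus 50 nM rosiglitazone (final) for 17 h at 37 C, then viability read by CellTiter-Glo luminescence.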

Assay [6] in a line: qHTS assay for small molecule agonists of the antioxidant response element (ARE) signaling pathway - cell viability counter screen (AID 743203; calls by dose curve; note: nearly all actives have a fitted effect of over 55% in size; note: potency is the fitted concentration of half-maximal effect). The method, boiled down:
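Compounds in DMSO were pinned onto ARE-bla HepG2 cells plated 5 hrs earlier at 2,000 cells/well. Sixteen hours later at 37C/5% CO2, CellTiter-Glo was added and luminescence measured after 30 min at room temperature.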

Assay [7] can be described thus: qHTS assay for small molecule activators of the heat shock response signaling pathway - cell viability counter screen (AID 743209). Note: nearly all actives have a fitted effect of over 50% in size. Note: potency is the fitted concentration of half-maximal effect. The essentials:
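Counter screen for cytotoxicity in HeLa HSE-bla reporter cells. Treatment was 5 h at 37 C; viability was detected by luminescent ATP assay (CellTiter-Glo) in the same wells as the beta-lactamase read.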

Assay [8] is described as follows: qHTS assay for small molecule activators of the heat shock response signaling pathway (AID 743210; active = well fitted activation curve with a large enough effect in the signal ratio in the repeat runs, with a control signal flat, not every such curve was filed as active; the % refers to the signal ratio; note: potency is the fitted concentration of half-maximal effect;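 for activation: HeLa cells with beta-lactamase reporter driven by heat shock elements; series mostly up to about 63 µM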). The essentials:
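Quantitative high-throughput format using an engineered HeLa line in which heat shock response elements drive beta-lactamase; after 5 h with compound, cells received a B/G FRET substrate and fluorescence was read.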

Assay [9] concerns the target Peroxisome proliferator-activated receptor gamma (Homo sapiens) (UniProt P37231). In words: qHTS assay to identify small molecule antagonists of the peroxisome proliferator-activated receptor gamma (PPARg) signaling pathway (AID 743191; calls by dose curve; note: series mostly up to about 63 µM; nearly all actives have a fitted effect of over 30% in size). The method, boiled down:
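GeneBLAzer PPARg UAS-bla HEK293H cells, 5 h post-plating, exposed to compounds 17 h at 37C. LiveBLAzer B/G FRET substrate added for 1 h at room temperature; beta-lactamase reporter read by fluorescence intensity.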

Assay [10] in a line: qHTS assay for small molecule agonists of the antioxidant response element (ARE) signaling pathway (AID 743202; active = well fitted activation curve with a large enough effect in the signal ratio in the repeat runs, not every such curve was filed as active; the % refers to the signal ratio; note: potency is the fitted concentration of half-maximal effect). The essentials: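 Agonist mode reporter screen: HepG2 cells with ARE-controlled beta-lactamase are incubated with test compounds for 16 h at 37 C, and beta-lactamase activity is measured as fluorescence of cleaved B/G FRET substrate.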

Several values for one entry are separate records, joined by “and”; a condition that tells them apart may be missing. Identical values can stand only once. Inconclusive results are not listed. The source holds several records for some structures; these can differ, active in one and inactive in another. Activity calls are given as the source filed them. Unless noted, calls come from the whole dose curve; as a rule, active = well fitted curve in the direction sought with a large enough effect in the repeat runs; inconclusive = weak or mixed curves; inactive = no such curve, though single readings can be large; an effect the other way counts as inactive or inconclusive.

Chain of Aryl hydrocarbon receptor (Homo sapiens) (P35869 whole entry, looked up): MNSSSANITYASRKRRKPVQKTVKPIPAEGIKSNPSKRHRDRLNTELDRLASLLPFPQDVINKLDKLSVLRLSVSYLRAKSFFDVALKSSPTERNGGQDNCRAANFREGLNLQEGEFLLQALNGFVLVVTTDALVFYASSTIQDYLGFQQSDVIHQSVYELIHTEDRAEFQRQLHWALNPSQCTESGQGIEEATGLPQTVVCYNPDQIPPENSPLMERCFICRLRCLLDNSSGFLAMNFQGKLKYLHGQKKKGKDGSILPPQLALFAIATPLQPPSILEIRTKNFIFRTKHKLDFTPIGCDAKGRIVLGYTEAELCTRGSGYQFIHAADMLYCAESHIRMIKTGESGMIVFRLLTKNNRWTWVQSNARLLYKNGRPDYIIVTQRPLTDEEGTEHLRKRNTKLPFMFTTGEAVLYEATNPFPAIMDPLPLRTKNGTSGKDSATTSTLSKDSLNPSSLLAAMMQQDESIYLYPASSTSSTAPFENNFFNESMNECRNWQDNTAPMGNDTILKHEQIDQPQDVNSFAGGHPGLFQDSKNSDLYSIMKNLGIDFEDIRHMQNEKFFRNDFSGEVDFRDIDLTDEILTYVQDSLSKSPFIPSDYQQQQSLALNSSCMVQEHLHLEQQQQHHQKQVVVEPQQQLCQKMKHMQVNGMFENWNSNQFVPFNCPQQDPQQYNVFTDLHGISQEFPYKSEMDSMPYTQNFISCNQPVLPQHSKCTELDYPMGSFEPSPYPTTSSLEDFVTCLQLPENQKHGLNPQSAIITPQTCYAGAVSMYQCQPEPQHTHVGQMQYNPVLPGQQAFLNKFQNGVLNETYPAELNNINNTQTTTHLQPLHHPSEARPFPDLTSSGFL
Chain of Peroxisome proliferator-activated receptor gamma (Homo sapiens) (P37231 whole entry, looked up): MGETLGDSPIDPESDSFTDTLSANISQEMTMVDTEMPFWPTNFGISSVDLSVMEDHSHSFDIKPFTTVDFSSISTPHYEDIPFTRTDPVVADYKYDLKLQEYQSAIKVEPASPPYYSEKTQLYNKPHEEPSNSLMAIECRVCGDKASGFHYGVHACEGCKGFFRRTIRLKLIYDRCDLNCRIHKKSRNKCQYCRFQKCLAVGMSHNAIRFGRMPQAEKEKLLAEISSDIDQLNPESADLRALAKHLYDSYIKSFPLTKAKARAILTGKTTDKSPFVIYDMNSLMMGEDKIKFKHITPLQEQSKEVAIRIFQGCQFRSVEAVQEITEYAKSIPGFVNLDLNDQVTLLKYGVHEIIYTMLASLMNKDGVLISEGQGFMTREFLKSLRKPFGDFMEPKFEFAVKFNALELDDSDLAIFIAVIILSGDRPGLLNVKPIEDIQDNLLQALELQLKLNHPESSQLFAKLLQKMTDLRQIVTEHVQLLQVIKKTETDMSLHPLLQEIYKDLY

As for `O=[N+]([O-])c1ccc(O)c([N+](=O)[O-])c1`, the results for the Potency in [1], in assay [2] and in assay [3] were 54.7 µM (active), 24.4 µM (active) and 38.7 µM (active), respectively. For the same compound, the Potency result in [4], in [5], in assay [6], in assay [7] and in assay [8] was “inactive” in each case.

For `CCCCNC(=O)n1c(NC(=O)OC)nc2ccccc21`, the Potency entry in assay [1], in assay [3], in assay [4], in assay [5], in assay [6] and in [7] was “inactive” throughout. Also, the Potency result in assay [8] was “inactive”. For the same compound, the Potency in [2] was 34.2 µM (active) and inactive.

As for `OCC(O)CO`, the Potency result in assay [1], in assay [2], in assay [3], in assay [4], in assay [9] and in [5] was “inactive” in each case. In addition, the Potency result in assay [6], in [7] and in [8] was “inactive” each time.

With `NNC(N)=S`, the Potency is 28.4 µM (active) and inactive in assay [1]; “inactive and 19.3 µM (active)” in [2]; 40.4 µM (active) and inactive in [7]. For the same compound, the Potency entry in [3], in assay [4], in [5], in assay [10] and in assay [6] was “inactive” each time.

Regarding `CN(C)C(=O)Nc1ccc(Cl)cc1`, the Potency entry in [1], in assay [2], in assay [3], in [4], in assay [5] and in assay [10] was “inactive” in each case. Moreover, the Potency entry in [6], in [7] and in assay [8] was “inactive” each time.

On to `CCN(CC)C(=O)/C(Cl)=C(\C)OP(=O)(OC)OC`, for which the Potency entry in assay [1], in assay [2], in [3], in assay [4], in assay [5] and in assay [6] was “inactive” each time. The Potency entry in [7] and in [8] was “inactive” throughout.

In the case of `Oc1cc(Cl)c(Cl)cc1Cl`, the Potency entry in assay [1], in assay [2], in [3], in assay [4], in assay [9] and in [5] was “inactive” throughout. Also, the Potency result in assay [6], in assay [7] and in assay [8] was “inactive” in each case.

For `c1ccc(P(c2ccccc2)c2ccccc2)cc1`, the Potency entry in assay [1], in [2], in assay [3], in [4], in assay [9] and in assay [5] was “inactive” in each case. Besides, the Potency entry in assay [6] and in assay [7] was “inactive” throughout. Moreover, in assay [8], the Potency result was “inactive and 3.34 µM (active)”.

Turning to `CCC(C)c1cc([N+](=O)[O-])cc([N+](=O)[O-])c1O` (centres undefined), the Potency result is “inactive and 27.3 µM (active)” in assay [1]; “inactive and 13.7 µM (active)” in [3]; “inactive and 611 nM (active)” in [10]; “inactive and 969 nM (active)” in assay [6]. In addition, the Potency entry in assay [2], in assay [4], in [9], in assay [5], in assay [7] and in assay [8] was “inactive” in each case.

Take `Nc1cccnc1`: the Potency result in [1], in assay [2], in assay [3], in assay [4], in [5] and in assay [10] was “inactive” in each case. Further, the Potency result in assay [6], in assay [7] and in [8] was “inactive” each time.

In the case of `CCCCN(CCCC)N=O`, the Potency result in [1], in [2], in [3], in assay [4], in assay [5] and in [6] was “inactive” in each case. The Potency entry in assay [7] and in assay [8] was “inactive” throughout.

Consider `CC(C)(OOC(C)(C)c1ccccc1)c1ccccc1`, for which the Potency result in assay [1], in assay [2], in assay [3], in assay [4], in assay [5] and in assay [10] was “inactive” throughout. Also, the Potency result in [6] and in assay [8] was “inactive” in each case. The Potency in assay [7] is 48.3 µM (active) and inactive.

Take `Clc1nc(Cl)nc(Cl)n1`: the Potency entry in assay [1], in assay [2], in assay [3], in [4], in [9] and in assay [5] was “inactive” throughout. Further, the Potency entry in assay [10], in assay [6], in assay [7] and in assay [8] was “inactive” in each case.

With `N#CC(Br)Br`, the Potency entry in [1], in assay [2], in [3], in [4], in assay [5] and in [6] was “inactive” each time. Also, the Potency entry in [7] and in assay [8] was “inactive” in each case.

With `CC(C)(c1cc(Cl)c(O)c(Cl)c1)c1cc(Cl)c(O)c(Cl)c1`, the Potency result in assay [1], in assay [2], in assay [3] and in assay [7] was “inactive” throughout. For the same compound, the Potency in assay [5] was 49 µM (active) and 24.5 µM (active); in assay [10] it was 15.4 µM (active) and 19.3 µM (active).

Take `O=C(CCl)c1ccccc1`: the Potency result in assay [1] is “inactive and 61.1 µM (active)”; in [7], “inactive and 24.5 µM (active)”. Moreover, the Potency entry in assay [2], in [3], in assay [5] and in assay [6] was “inactive” each time.

For `Oc1ccc(-c2ccccc2)cc1`, the Potency result in assay [1], in assay [2], in assay [3], in [5], in assay [6] and in assay [7] was “inactive” each time.

With `O=S(=O)(Oc1ccc(Cl)cc1)c1ccc(Cl)cc1`, the Potency result in assay [1], in assay [2], in [3], in assay [9], in [5] and in [10] was “inactive” throughout. Moreover, the Potency result in assay [6], in [7] and in assay [8] was “inactive” each time.

With `C=C(C)C(=O)OCC1CO1` (centres undefined), the Potency result in assay [1], in assay [2], in [3], in assay [9], in [5] and in assay [10] was “inactive” throughout. Besides, the Potency result in assay [6], in [7] and in assay [8] was “inactive” each time.

In the case of `CNC(=O)Oc1cccc2c1OC(C)(C)O2`, the Potency entry in [1], in assay [2], in assay [3], in [4], in assay [5] and in assay [6] was “inactive” in each case. Besides, the Potency entry in assay [7] and in assay [8] was “inactive” in each case.

Turning to `O=[N+]([O-])c1c(Cl)c(Cl)c(Cl)c(Cl)c1Cl`, the Potency entry in [1], in assay [2], in assay [3], in assay [5], in assay [7] and in assay [8] was “inactive” throughout. In addition, the Potency was 24.2 µM (active) in assay [10] and 19.3 µM (active) in assay [6].

For `Nc1ccncc1`, the Potency entry in assay [1], in assay [2], in assay [3], in [5], in [6] and in assay [7] was “inactive” in each case.

Turning to `O=C1C=CC(=O)C=C1`, the Potency entry in assay [1], in assay [2], in assay [3], in assay [4], in assay [6] and in assay [7] was “inactive” each time. Besides, in [8], the Potency entry is “inactive”.

Consider `CC1(C)C(C=C(Cl)Cl)C1C(=O)OC(C#N)c1cccc(Oc2ccccc2)c1` (centres undefined), for which the Potency result in assay [1], in assay [2], in assay [3], in [4], in assay [5] and in assay [6] was “inactive” throughout. Besides, the Potency result in assay [7] and in assay [8] was “inactive” each time.

`O=C(O)CC[N+](=O)[O-]`: the Potency result in [1], in assay [2], in assay [3], in assay [9], in [5] and in [10] was “inactive” in each case. The Potency result in [6], in [7] and in assay [8] was “inactive” each time.
